# Test results from PubChem BioAssay (NCATS).
# Records with an inconclusive call do not appear. Unmarked numbers belong to inactive results. The call rests on the fitted dose curve; in most records, active means well fitted cell-killing curve with a large enough effect; inconclusive means small, poorly fitted or top-dose-only effect; inactive means flat fitted curve, though single readings scatter.
# Experiment: Cell Viability - LYMP2-014 (AID 983);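 further: cells exposed to compound for 24 h at 37 °C; plate controls were DMSO only for no effect and 92 µM tetraoctylammonium bromide for full effect; nearly all actives have a fitted effect of over 50% in size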
# Details: LYMP2-014 lymphoblastoid cells, viability qHTS; series mostly up to 92.2 µM; activity change, negative = cytotoxicity: at the top concentration
# Text: NIH Chemical Genomics Center [NCGC]
# NIH Molecular Libraries Screening Centers Network [MLSCN]
# National Institutes of Environmental Health Sciences [NIEHS]
# National Toxicology Program [NTP]
# We have developed a 1536-well cell-based assay for quantitative high throughput screening (qHTS) against a number of cell lines to determine in vitro cytotoxicity of small molecules. This particular assay uses a human lymphoblastoid cell line (LYMP2-014) purchased from Coriell Institute for Medical Research.
# NCGC Assay Protocol Summary:
# The CellTiter-Glo luminescent cell viability assay (Promega) is a homogeneous method to measure the number of viable cells in culture. The end point readout of this assay is based on quantitation of intracellular ATP, an indicator of metabolic activity, using the luciferase reaction. Luciferase catalyzes the oxidation of beetle Luciferin to oxyluciferin and light in the presence of ATP. The luminescent signal is proportional to amount of ATP present.
# Using the CellTiter-Glo luminescent cell viability assay, the amount of cellular ATP was measured in the lymphoblastoid cell line with complete culture medium following compound treatment for 24 hours. The assay was performed in opaque white Kalypsys 1536-well plates. In the screen, tetraoctylammonium bromide was used as positive control. Library compounds were measured for their ability to cause acute toxicity in the cell line, as reflected by a decrease in intracellular ATP levels, in a concentration-dependent manner. […] AC50 values were determined from concentration-response data modeled with the standard Hill equation.
# qHTS protocol for CellTiter Glo lymphoblastoid cellular assay
# [Step] [Parameter] [Value] [Description]
# 1. Reagent; 5 uL; 2500 lymphoblastoid cells/well
# 2. Time; 5 hr; 37 C incubation
# 4. Controls; 23 nL; Tetraoctylammonium bromide 6.4pM to 92 uM
# 5. Time; 24 hr; 37 C incubation
# 6. Reagent; 5 uL; CellTiter Glo reagent
# 7. Time; 30 min; Room Temperature
# 8. Detection; Luminescence; Viewlux plate reader
# Keywords: cell viability, cytotoxicity, lymphoblastoid cell line, luminescence, NTPHTS, NTPHTS_NCGC, NIEHS, DSSTox, MLSMR, MLSCN, NIH Roadmap, qHTS, NCGC
row,SMILES,"activity change, negative = cytotoxicity [%]"
1,CC(C)(C)c1ccccc1O,-4.74
2,Nc1ccc([N+](=O)[O-])cc1N,1.92
3,OCCCCO,2.81
4,Oc1cccc(Cl)c1Cl,-0.746
5,C=CC(=O)OC,-3.28
6,CN(C)N=O,-3.82
7,COC(=O)c1ccccc1N,-2.33
8,Cc1cccc(C)c1N,-1.17
9,ClCc1ccccc1,-2.35
10,CCSC(=O)N1CCCCCC1,-8.84
11,Nc1ncc([N+](=O)[O-])s1,-9.71
12,O=[N+]([O-])c1cc(Cl)c(Cl)cc1Cl,-7.76
13,Clc1cc(Cl)c(Cl)c(Cl)c1,0.989
14,Nc1ccc(-c2ccccc2)cc1,4.03
15,O=[N+]([O-])CCO,1.65
16,Nc1c(Cl)cc([N+](=O)[O-])cc1Cl,-8.99
17,O=[N+]([O-])c1ccccc1CCl,-16.1
18,CSSC,-2.86
19,CN(C)c1ccccc1,-2.1
20,CC(=O)NNc1ccccc1,-3.06

row,SMILES,"activity change, negative = cytotoxicity [%]"
1,OCCBr,-5.13
2,CC(C)(COCC1CO1)COCC1CO1 (stereo not given),-2.34
3,COc1ccccc1N,-7.74
4,O=C(Cl)OCc1ccccc1,-7.61
5,CC(C)(C)OOC(=O)c1ccccc1,-11.6
6,N#CC(O)c1ccccc1 (stereo not given),1.19
7,CCCCC#N,-2.71
8,Cc1cc(-c2cc(C)c(N)c(C)c2)cc(C)c1N,3.42
9,O=C(O)c1cccc(Cl)c1,-5.26
10,ClC(Cl)c1ccccc1,-1.93
11,O=[N+]([O-])c1ccc(Cl)c(Cl)c1Cl,-9.58
12,Cc1ccc(OP(=O)(Oc2ccc(C)cc2)Oc2ccc(C)cc2)cc1,-2.67
13,O=[N+]([O-])c1ccc(O)c([N+](=O)[O-])c1,3.13
14,CCCC[N+](=O)[O-],4.24
15,CCOP(=S)(OCC)Oc1nc(Cl)c(Cl)cc1Cl,-10.6
16,ClCCCCl,-1.97
17,COC(=O)Nc1cccc(OC(=O)Nc2cccc(C)c2)c1,-4.68
18,Cc1ccccc1[N+](=O)[O-],0.594
19,CCOS(C)(=O)=O,-3.18
20,CN(C)C(=O)Nc1ccc(Cl)cc1,-2.05
